Data reported in PubChem BioAssay (Tox21).
Inconclusive results are not listed. A call without a number means that no potency is given here. Calls of active or inactive are those of the source. The call rests on the fitted dose curve; in most records, active means well fitted cell-killing curve with a large enough effect in the repeat runs; inconclusive means weak or mixed curves, or effect the other way; inactive means no such curve, though single readings can be large or run the other way.

Assay: qHTS assay to identify small molecule agonists of the farnesoid-X-receptor (FXR) signaling pathway - cell viability counter screen (AID 743218); further: nearly all actives have a fitted effect of over 45% in size
Details: FXR-bla HEK293T viability, CellTiter-Glo luminescence, 16 h; series mostly up to 62.6 µM
Excerpt: U.S. Tox21 Program National Center for Advancing Translational Sciences [NCATS] NIH Chemical Genomics Center [NCGC] U.S. Environmental Protection Agency [EPA] National Institutes of Environmental Health Sciences [NIEHS] National Toxicology Program [NTP] U.S. Food and Drug Administration [FDA] Tox21 Assay Overview: The farnesoid-X-receptor (FXR), a nuclear hormone receptor, is highly expressed in liver, intestine, kidney and adrenal cortex. Natural ligands of FXR are the bile acids (Cholic acid, Chenodeoxy cholic acid etc). FXR is an important regulator of diverse metabolic pathways, including the bile acid homeostasis, lipid and glucose metabolisms. FXR regulates the expression of target genes by binding either as a monomer or as a heterodimer with the retinoid X receptor (RXR). Numerous studies have reported that FXR exerts protective function during cholestasis, diabetes, liver regeneration, and cancer. To identify compounds that activate FXR signaling, GeneBLAzer FXR-UAS-bla HEK 293T cell line (Invitrogen, Carlsbad, CA) containing a beta-lactamase reporter gene under the control of a UAS response element was used to screen the Tox21 10K compound library. The cytotoxicity of the Tox21 compound library against the FXR-bla cell line was tested in parallel by measuring the cell viability using CellTiter-Glo assay in the same wells.
Tox21 Assay Protocol Summary: FXR-bla cells were dispensed at 5000 cells/5uL/well in 1536-well black wall/clear bottom plates using a Multidrop Combi (Thermo Fisher Scientific, Waltham, MA) dispenser. After the assay plates were incubated at 37 C and 5% CO2 for 5 h, 23 nL of compounds dissolved in DMSO, positive controls or DMSO only was transferred to the assay plate by a Pintool station (Kalypsys, San Diego, CA). The assay plates were incubated at 37C for 16 h. After 1 uL of LiveBLAzerTM B/G FRET substrate was added using a Bioraptr Flying Reagent Dispenser (FRD) workstation (Beckman Coulter, Indianapolis, IN), the plates were incubated at room temperature for 2 h, and fluorescence intensity was measured by an Envision plate reader (PerkinElmer, Shelton, CT). For cell viability readout that measures cytotoxicity, 4uL/well of CellTiter-Glo reagent was added into the assay plates using a Bioraptr FRD. After 30 min incubation at room temperature, the luminescence intensity in the plates was measured using a ViewLux plate reader (PerkinElmer).
Potency means the concentration at half of the fitted maximal effect.

Compound | Potency
II | inactive
O=[Se]=O | inactive
CC(C)=CCOc1c2occc2cc2ccc(=O)oc12 | inactive
CN(C)c1ccc(N(C)C)cc1 | inactive
Cc1c(F)c(F)c(COC(=O)C2C(/C=C(\Cl)C(F)(F)F)C2(C)C)c(F)c1F (stereo not given) | inactive
Clc1cccc(SC2CCNCC2)n1 | inactive
CC(C)(OO)c1ccccc1 | inactive
COP(=S)(OC)Oc1ccc([N+](=O)[O-])cc1Cl | inactive
COP(=O)(OC)O/C(=C/Cl)c1cc(Cl)c(Cl)cc1Cl | inactive
O=C(Nc1ccccc1)Nc1ccnc(Cl)c1 | inactive
CCCCCCCCCC(=O)O[C@H]1CC[C@H]2[C@@H]3CCC4=CC(=O)CC[C@@H]4[C@H]3CC[C@]12C | inactive
CC(C)O.CC(C)O.OCCN(CCO)CCO.OCCN(CCO)CCO.[Ti] | inactive
CCCCCCCCOC(=O)c1ccc(C(=O)OCCCCCCCC)c(C(=O)OCCCCCCCC)c1 | inactive
Cc1ccc(-c2c(Cl)nc(C#N)n2S(=O)(=O)N(C)C)cc1 | inactive
CC(O)(CS(=O)(=O)c1ccc(F)cc1)C(=O)Nc1ccc(C#N)c(C(F)(F)F)c1 (stereo not given) | inactive
C[C@@H]1CC[C@H]2[C@@H](C)C(=O)O[C@@H]3O[C@@]4(C)CC[C@@H]1[C@]32OO4 | inactive
CCCCCC[N+](=O)[O-] | inactive
Clc1cccc2ccccc12 | inactive
CCO[C@H]1O[C@@H]2OC3(C)CC[C@H]4[C@H](C)CC[C@@H]([C@H]1C)[C@@]24OO3 | inactive
CCOP(=O)(OCC)Oc1ccc([N+](=O)[O-])cc1 | inactive

Compound | Potency
O=Cc1ccc(Cl)cc1Cl | inactive
CC1C(=O)C[C@]2(C(C)C)C[C@H]12 (stereo not given in full) | inactive
CC(=O)[C@H]1CC[C@H]2[C@@H]3CC[C@H]4C[C@](C)(O)CC[C@]4(C)[C@H]3CC[C@]12C | inactive
Brc1ccc(Oc2ccccc2)cc1 | inactive
ClCc1cccc(Cl)c1 | inactive
CCCCNP(N)(N)=S | inactive
O=C(NC(=O)c1c(F)cccc1F)Nc1ccc(OC(F)(F)C(F)OC(F)(F)F)c(Cl)c1 (stereo not given) | inactive
CC1(C)[C@H](C=C(Cl)Cl)[C@@H]1C(=O)O[C@@H](C#N)c1cccc(Oc2ccccc2)c1 | inactive
O=C(N[C@H](c1ccccc1)[C@@H]1CN2CCC1CC2)c1c(Cl)ccc(C(F)(F)F)c1Cl | 70.2 µM (active)
COC(=O)c1cncn1C(C)c1ccccc1 (stereo not given) | inactive
C=CCN1CC[C@]23c4c5ccc(O)c4O[C@H]2C(=O)CC[C@@]3(O)[C@H]1C5 | inactive
Sc1ccccc1Cl | inactive
CCC(Br)(CC)C(=O)NC(N)=O | inactive
O=C1C(Cl)C(CCl)CN1c1cccc(C(F)(F)F)c1 (stereo not given) | inactive
C#CCOC(C(=O)OCCN(C)C)(c1ccccc1)c1ccccc1 | inactive
O=C(OC1CCCCC1)c1ccccc1C(=O)OC1CCCCC1 | inactive
C[C@H]1CNCCc2ccc(Cl)cc21 | inactive
O=S(=O)(Cl)c1ccccc1 | inactive
c1ccc(C2CC2)c(OCC2=NCCN2)c1 | inactive
CC1(C)CCC(Cc2ccc(Cl)cc2)C1(O)Cn1cncn1 (stereo not given) | inactive
